Experimental data from PubChem BioAssay AID1159580 (chemical genetic matrix, 2015).
Where “and” joins values, the source holds several entries; their conditions need not be identical. Equal entries are not always repeated. Hit rate of the full screen: of about 5,500 compounds, about 2,000 (36%) were called active. Another 18% or so got no clear call; they are omitted. Rule as the data show it: active = normalized growth mostly below about 0.91 (no sharp cut-off); inconclusive = no clear call, values can overlap the other calls; inactive = mostly above about 0.92. This is one part of the list.

Experiment: chemical genetic growth profiling, strain panel (AID 1159580);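 also: tested at 20 µM; growth read once vehicle control cultures reached saturation at 30 °C; 1 = growth at the plate median or of vehicle wells; lower values mean less growth of the strain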
Conditions: S. cerevisiae deletion strains, growth OD

Measured: normalized growth

CC1CC[C@]2(NC1)O[C@H]1CC3C4CC[C@H]5C[C@@H](O)CC[C@]5(C)C4CC[C@]3(C)[C@H]1[C@@H]2C (stereo not given in full)
active: locus YAL021C, strain ccr4, active compounds read low 0.173 | locus YAL026C, strain drs2, active compounds read low 0.0682 | locus YAL030W, strain snc1, active compounds read low 0.0859 | locus YBL061C, strain skt5, active compounds read low 0.109 | locus YBR009C, strain hhf1, active compounds read low 0.0771 | locus YBR021W, strain FUR4, active compounds read low 0.272 | locus YBR023C, strain chs3, active compounds read low 0.102 | locus YBR171W, strain sec66, active compounds read low 0.159 | locus YBR229C, strain ROT2, active compounds read low 0.107 | locus YBR231C, strain swc5, active compounds read low 0.167 | locus YBR279W, strain paf1, active compounds read low 0.143 | locus YCL011C, strain gbp2, active compounds read low 0.0814 | locus YCL016C, strain dcc1, active compounds read low 0.103 | locus YCL029C, strain bik1, active compounds read low 0.0809 | locus YCL061C, strain MRC1, active compounds read low 0.103 | locus YCL069W, strain vba3, active compounds read low 0.0775 | locus YCR088W, strain abp1, active compounds read low 0.111 | locus YDL005C, strain med2, active compounds read low 0.104 | locus YDL035C, strain GPR1, active compounds read low 0.0845 | locus YDL040C, strain nat1, active compounds read low 0.164 | locus YDL074C, strain BRE1, active compounds read low 0.148 | locus YDL101C, strain DUN1, active compounds read low 0.0938 | locus YDL185W, strain tfp1, active compounds read low 0.0599 | locus YDL192W, strain arf1, active compounds read low 0.0839 | locus YDR001C, strain nth1, active compounds read low 0.108 | locus YDR069C, strain doa4, active compounds read low 0.386 | locus YDR101C, strain arx1, active compounds read low 0.104 | locus YDR137W, strain rgp1, active compounds read low 0.534 | locus YDR159W, strain sac3, active compounds read low 0.11 | locus YDR162C, strain NBP2, active compounds read low 0.0587 | locus YDR195W, strain ref2 0.225 | locus YDR297W, strain sur2, active compounds read low 0.102 | locus YDR318W, strain mcm21, active compounds read low 0.0797 | locus YDR334W, strain swr1, active compounds read low 0.0978 | locus YDR335W, strain msn5, active compounds read low 0.101 | locus YDR388W, active compounds read low 0.0652 | locus YDR392W, strain spt3, active compounds read low 0.0848 | locus YDR502C, strain sam2, active compounds read low 0.0839 | locus YEL003W, strain gim4, active compounds read low 0.0733 | locus YEL037C, strain rad23, active compounds read low 0.197 | locus YEL061C, strain CIN8 (second series), active compounds read low 0.0698 | locus YER015W, strain faa2, active compounds read low 0.118 | locus YER016W, strain bim1, active compounds read low 0.102 | locus YER110C, active compounds read low 0.135 | locus YER111C, strain swi4, active compounds read low 0.0988 | locus YER155C, strain BEM2 (second series), active compounds read low 0.113 | locus YER155C, strain BEM2, active compounds read low 0.0788 | locus YER167W, strain BCK2, active compounds read low 0.0623 | locus YFR010W, strain ubp6, active compounds read low 0.375 | locus YGL078C, strain dbp3, active compounds read low 0.124 | locus YGL086W, strain mad1, active compounds read low 0.073 | locus YGL167C, strain pmr1, active compounds read low 0.319 | locus YGL173C, strain kem1, active compounds read low 0.442 | locus YGL227W, strain vid30, active compounds read low 0.0819 | locus YGL240W, strain doc1, active compounds read low 0.257 | locus YGL248W, strain PDE1, active compounds read low 0.0587 | locus YGL253W, strain hxk2, active compounds read low 0.0659 | locus YGR135W, strain pre9, active compounds read low 0.0764 | locus YGR229C, strain SMI1, active compounds read low 0.0768 | locus YGR252W, strain gcn5, active compounds read low 0.211 | locus YHR013C, strain ard1, active compounds read low 0.136 | locus YHR027C, strain rpn1, active compounds read low 0.324 | locus YHR030C, strain SLT2, active compounds read low 0.142 | locus YHR079C, strain IRE1 (second series), active compounds read low 0.0949 | locus YHR079C, strain IRE1, active compounds read low 0.54 | locus YHR094C, strain hxt1, active compounds read low 0.0761 | locus YHR129C, strain ARP1, active compounds read low 0.0658 | locus YHR142W, strain chs7, active compounds read low 0.0852 | locus YHR200W, strain rpn10, active compounds read low 0.103 | locus YIL066C, strain RNR3, active compounds read low 0.0618 | locus YIL073C, strain SPO22, active compounds read low 0.125 | locus YIL125W, strain kgd1, active compounds read low 0.102 | locus YIR030C, strain dcg1, active compounds read low 0.0851 | locus YJL092W, strain hpr5, active compounds read low 0.0924 | locus YJL095W, strain BCK1 (second series), active compounds read low 0.0627 | locus YJL095W, strain BCK1, active compounds read low 0.0635 and 0.17 | locus YJL115W, strain asf1, active compounds read low 0.113 | locus YJL129C, strain trk1, active compounds read low 0.102 | locus YJL134W, strain LCB3, active compounds read low 0.0651 | locus YJL154C, strain vps35, active compounds read low 0.156 | locus YJL164C, strain tpk1, active compounds read low 0.0795 | locus YJL166W, strain qcr8, active compounds read low 0.0744 | locus YJL168C, strain set2, active compounds read low 0.0986 | locus YJL187C, strain SWE1 (second series), active compounds read low 0.0801 | locus YJR043C, strain POL32, active compounds read low 0.0984
